In PubChem BioAssay:
Calls of active or inactive are those of the source.

Experiments:
[1] = optical density shifts of acrAB sulA E. coli – strain DRC41, OD650, 48 h, E. coli filamentation inducer project, primary screen (AID 1152); conditions: higher = more signal, called active from +8 up or from −8 down;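 note: E. coli MC1000 strain DRC41 lacking acrAB efflux pump and sulA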
[2] = probe aLefty1 binding on compound microarray – biochemical, small-molecule microarray, 635/667 nm fluorescence, primary screen (AID 1153); conditions: higher = more signal;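 note: score merges spot fluorescence with signal-to-noise ratio from the scanned slide images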
[3] = plasmodial surface anion channel blockers, osmotic lysis – cell-based, P. falciparum Indochina, OD700, 1 h, primary screen (AID 1154); conditions: P. falciparum Indochina infected RBC osmotic lysis, higher = more signal, called active from +8 up or from −8 down
[4] = plasmodial surface anion channel blockers, osmotic lysis – cell-based, P. falciparum Indochina, OD700, 2 h, primary screen (AID 1155);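 note: lysis reports solute entry through the parasite surface anion channel PSAC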; conditions: P. falciparum Indochina infected erythrocytes, higher = more signal, called active from +8 up or from −8 down
[5] = changes in parasitized red cell lysis, either direction – P. falciparum Indochina, OD700, 3 h, PSAC antagonist project, primary screen (AID 1156); conditions: P. falciparum-infected erythrocytes, osmotic lysis, higher = more signal, called active from +8 up or from −8 down
[6] = plasmodial surface anion channel blockers, osmotic lysis – cell-based, P. falciparum Indochina, OD700, 18 h, primary screen (AID 1157); conditions: P. falciparum Indochina infected erythrocytes, osmotic lysis OD700, 18 h; higher = more signal, called active from +8 up or from −8 down
[7] = S6 kinase pathway phospho-S6 level changes – cell-based, A549, cytoblot, luminescence, serum-stimulated, primary screen (AID 1158); conditions: 5 h, higher = more signal;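 note: serum-stimulated A549 lung adenocarcinoma cells; signal is phosphorylated S6 detected by cytoblot immunostaining with HRP secondary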
[8] = biological target: NADPH oxidase 2 (Homo sapiens) (UniProt P04839); test: compounds shifting NOX2 Amplex Red fluorescence – cell-based, HEK293-NOX2, PMA-stimulated, NOX inhibitor project, primary screen (AID 1159); conditions: 45 min, higher = more signal, called active from +8 up or from −8 down; note: test concentration not given here
Sequence of NADPH oxidase 2 (Homo sapiens) (P04839 whole entry, looked up): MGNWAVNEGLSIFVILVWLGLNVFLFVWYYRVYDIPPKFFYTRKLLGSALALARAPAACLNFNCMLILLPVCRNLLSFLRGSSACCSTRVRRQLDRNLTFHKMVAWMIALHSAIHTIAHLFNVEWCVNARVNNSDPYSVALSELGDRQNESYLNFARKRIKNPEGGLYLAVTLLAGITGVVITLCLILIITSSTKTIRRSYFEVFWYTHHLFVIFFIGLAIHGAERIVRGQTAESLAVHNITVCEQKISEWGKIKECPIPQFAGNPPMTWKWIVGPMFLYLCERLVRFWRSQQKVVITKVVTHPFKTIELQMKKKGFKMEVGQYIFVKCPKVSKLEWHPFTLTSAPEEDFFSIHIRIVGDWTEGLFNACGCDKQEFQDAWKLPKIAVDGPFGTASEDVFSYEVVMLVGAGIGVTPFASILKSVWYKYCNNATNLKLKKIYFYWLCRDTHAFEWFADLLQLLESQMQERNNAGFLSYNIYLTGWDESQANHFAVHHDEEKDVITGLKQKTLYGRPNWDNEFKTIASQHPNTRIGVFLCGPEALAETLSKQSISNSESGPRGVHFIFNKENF

[9] = biological target: NADPH oxidase 4 (Homo sapiens) (UniProt Q9NPH5); test: compounds shifting NOX4 Amplex Red fluorescence – cell-based, HEK293-NOX4, tetracycline-induced, NOX inhibitor project, primary screen (AID 1160); conditions: HEK293-NOX4, Amplex Red H2O2 fluorescence, 45 min; higher = more signal, called active from +8 up or from −8 down
Sequence of NADPH oxidase 4 (Homo sapiens) (Q9NPH5 whole entry, looked up): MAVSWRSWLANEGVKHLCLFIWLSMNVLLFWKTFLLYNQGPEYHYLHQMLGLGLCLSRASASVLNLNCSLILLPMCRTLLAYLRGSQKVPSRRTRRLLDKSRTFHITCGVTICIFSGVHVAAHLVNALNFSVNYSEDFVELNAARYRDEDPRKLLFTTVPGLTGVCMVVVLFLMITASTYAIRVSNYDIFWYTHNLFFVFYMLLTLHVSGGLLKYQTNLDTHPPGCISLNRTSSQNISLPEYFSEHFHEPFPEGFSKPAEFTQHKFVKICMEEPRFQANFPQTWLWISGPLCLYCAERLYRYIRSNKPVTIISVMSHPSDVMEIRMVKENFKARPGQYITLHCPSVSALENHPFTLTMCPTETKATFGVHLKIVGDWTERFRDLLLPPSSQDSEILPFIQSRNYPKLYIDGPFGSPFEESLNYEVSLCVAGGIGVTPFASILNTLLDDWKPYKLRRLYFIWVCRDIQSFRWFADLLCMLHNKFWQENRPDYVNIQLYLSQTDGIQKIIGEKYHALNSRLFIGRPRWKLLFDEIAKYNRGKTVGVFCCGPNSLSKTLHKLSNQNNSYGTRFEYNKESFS

[10] = biological target: NADPH oxidase 5 (Homo sapiens) (UniProt Q96PH1); test: compounds shifting NOX5 Amplex Red fluorescence – cell-based, HEK293-NOX5, NOX inhibitor project, primary screen (AID 1161); conditions: HEK293-NOX5, ionomycin, 45 min, higher = more signal
Sequence of NADPH oxidase 5 (Homo sapiens) (Q96PH1 whole entry, looked up): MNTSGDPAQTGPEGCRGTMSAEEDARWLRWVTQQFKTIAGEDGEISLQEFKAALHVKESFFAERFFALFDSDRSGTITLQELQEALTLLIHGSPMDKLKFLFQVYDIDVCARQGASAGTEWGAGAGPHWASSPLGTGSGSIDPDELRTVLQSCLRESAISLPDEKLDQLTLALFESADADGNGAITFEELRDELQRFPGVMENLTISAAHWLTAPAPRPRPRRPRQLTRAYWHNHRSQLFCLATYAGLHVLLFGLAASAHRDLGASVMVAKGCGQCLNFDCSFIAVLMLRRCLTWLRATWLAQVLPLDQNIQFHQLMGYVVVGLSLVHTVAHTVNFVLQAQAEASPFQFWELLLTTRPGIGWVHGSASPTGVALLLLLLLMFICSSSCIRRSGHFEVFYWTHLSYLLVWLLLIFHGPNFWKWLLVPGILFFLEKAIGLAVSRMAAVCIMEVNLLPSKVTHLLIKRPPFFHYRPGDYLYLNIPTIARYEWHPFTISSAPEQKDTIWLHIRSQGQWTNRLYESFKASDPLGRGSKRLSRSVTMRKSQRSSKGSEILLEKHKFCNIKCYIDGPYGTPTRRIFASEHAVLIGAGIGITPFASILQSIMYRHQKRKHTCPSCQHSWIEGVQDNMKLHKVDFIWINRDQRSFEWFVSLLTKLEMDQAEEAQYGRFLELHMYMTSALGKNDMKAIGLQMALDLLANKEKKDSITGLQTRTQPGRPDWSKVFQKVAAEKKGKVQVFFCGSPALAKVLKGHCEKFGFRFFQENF

Structure (SMILES) | z-score [1] | composite z-score [2] | z-score [3] | z-score [4] | z-score [5] | z-score [6] | z-score [7] | z-score [8] | z-score [9] | z-score [10]
O=C1OCC=C[C@H]2OC34C=CCN(c5ccc6ccccc6c5)C(=O)[C@H]3N(CCCO)C(=O)[C@@H]4[C@@H]12 (stereo not given in full) | 0.392 (inactive) | 0.251 | 0.638 (inactive) | -0.0892 (inactive) | 0.572 (inactive) | -1.56 (inactive) | 1.28 | 1.09 (inactive) | -0.0483 (inactive) | 0.904
O=C1C2C=CC(C(O)c3cccs3)N(Nc3ccccc3F)C2C(=O)N1c1ccccc1 (stereo not given) | 0.386 (inactive) | 0.248 | 1.35 (inactive) | -0.506 (inactive) | -1.27 (inactive) | -1.23 (inactive) | 0.224 | -0.932 (inactive) | -3.7 (inactive) | -1.78
COC(=O)C[C@@H]1C[C@H](C)[C@]2(O1)C(=O)N(Cc1ccccc1)c1ccc(NC(C)=O)cc12 | 0.442 (inactive) | -0.193 | 1.66 (inactive) | -0.0327 (inactive) | 0.962 (inactive) | 0.0822 (inactive) | 0.525 | 0.627 (inactive) | -1.06 (inactive) | 2.27
CN(C)CCCCCCNC(=O)[C@H]1C[C@H]2C(=O)N[C@@H](CCCCN)C(=O)N2[C@H]1c1ccc(O)cc1 | -0.261 (inactive) | 2.82 | -0.294 (inactive) | 0.155 (inactive) | -0.844 (inactive) | 0.303 (inactive) | 0.169 | 0.418 (inactive) | -0.145 (inactive) | 0.887
NC(=O)NCC#Cc1ccc2c(c1)[C@]1(C(=O)N2)[C@H](C(=O)NC[C@H](O)c2ccccc2)[C@H]2C(=O)O[C@H](c3ccccc3)[C@H](c3ccccc3)N2[C@@H]1c1ccc(O)cc1 | -0.765 (inactive) | -0.149 | 0.397 (inactive) | -0.0004 (inactive) | 2.63 (inactive) | -0.048 (inactive) | -0.0546 | 1.3 (inactive) | 0.02 (inactive) | 0.404
CCCCC=C[C@@H](NC(=O)c1ccco1)c1ccccc1 | -1.24 (inactive) | 0.0701 | 1.02 (inactive) | 0.941 (inactive) | -0.279 (inactive) | 0.813 (inactive) | 0.782 | -0.226 (inactive) | 0.76 (inactive) | 1.01
COCCOC(=O)N1C(=O)[C@@]2(c3cc(C#CC4=CCCCC4)ccc31)[C@H](C(=O)N1CCc3cc(OC)c(OC)cc3C1)[C@H]1C(=O)O[C@H](c3ccccc3)[C@H](c3ccccc3)N1[C@@H]2c1ccccc1OCCO | 0.585 (inactive) | -0.012 | 2.4 (inactive) | 0.876 (inactive) | 0.827 (inactive) | 0.703 (inactive) | -0.113 | 1.72 (inactive) | 0.58 (inactive) | 1.99
COCCOC(=O)N1C(=O)[C@@]2(c3cc(C#CCCO)ccc31)[C@H](c1ccc(O)cc1)N1[C@H](c3ccccc3)[C@H](c3ccccc3)OC(=O)[C@H]1[C@@H]2C(N)=O | -0.595 (inactive) | 0.501 | 6.55 (inactive) | 1.15 (inactive) | 0.152 (inactive) | 0.311 (inactive) | -0.218 | 0.712 (inactive) | -0.952 (inactive) | 0.23
O=C1OCCC/C=C\[C@H]2OC34C=CCN(Cn5nnc6ccccc65)C(=O)[C@H]3N(CCCCCO)C(=O)[C@@H]4C12 (stereo not given in full) | 0.246 (inactive) | 0.278 | 2.6 (inactive) | 0.0767 (inactive) | -0.212 (inactive) | 0.479 (inactive) | -0.339 | 0.871 (inactive) | -0.167 (inactive) | 1.15
C=CCNC(=O)[C@@H]1[C@H]2C(=O)O[C@H](c3ccccc3)[C@H](c3ccccc3)N2[C@H](c2ccc(OCCO)cc2)[C@@]12C(=O)Nc1ccccc12 | 1.52 (inactive) | 0.0235 | 5.12 (inactive) | 0.39 (inactive) | -0.844 (inactive) | 0.002 (inactive) | 4.16 | 1.38 (inactive) | 0.767 (inactive) | -0.355
COc1ccc(C(O)C2C=CC3C(=O)N(C)C(=O)C3N2Nc2ccccc2)cc1OCc1ccccc1 (stereo not given) | -1.69 (inactive) | 0.0451 | 1.68 (inactive) | 1.36 (inactive) | 0.272 (inactive) | 1.1 (inactive) | -1.17 | -1.25 (inactive) | -4.36 (inactive) | -2.57
COCCOC(=O)N1C(=O)[C@@]2(c3cc(C#CCNC(N)=O)ccc31)[C@H](c1ccc(OCCO)cc1)N1[C@H](c3ccccc3)[C@H](c3ccccc3)OC(=O)[C@H]1[C@@H]2C(=O)N1CCc2cc(OC)c(OC)cc2C1 | 0.506 (inactive) | 0.308 | 3.71 (inactive) | 1.89 (inactive) | 0.523 (inactive) | 1.15 (inactive) | 0.307 | 1.89 (inactive) | 1.09 (inactive) | 0.284
C=CCC(OC(C)=O)[C@@H]1[C@@H](N(Cc2ccc(-c3cccc(C(F)(F)F)c3)o2)C(=O)c2ccc(C)cc2)c2cc(OCCCO)ccc2N1C(=O)c1ccc(-c2ccccc2)cc1 (stereo not given in full) | 1.35 (inactive) | -0.0464 | 1.93 (inactive) | 0.705 (inactive) | -0.0802 (inactive) | -0.0352 (inactive) | -0.047 | -3.28 (inactive) | 0.822 (inactive) | 2.25
COc1ccc([Si](C)(C)[C@@H]2[C@@H](CC(=O)N(CCO)Cc3ccccc3)O[C@]3(C(=O)N(C)c4ccccc43)[C@H]2C)cc1 | -0.733 (inactive) | 0.31 | 11.8 (active) | 2.07 (inactive) | -0.87 (inactive) | 0.57 (inactive) | 0.388 | 0.406 (inactive) | 0.965 (inactive) | -1.21
C[C@]1(C(=O)NCc2ccccc2)c2ccccc2C(=O)N(Cc2ccc(OC(F)(F)F)cc2)[C@H]1c1ccc(CO)cc1 | 1.17 (inactive) | -0.142 | 3.54 (inactive) | -0.18 (inactive) | -0.495 (inactive) | -0.779 (inactive) | 0.843 | -0.944 (inactive) | -1.33 (inactive) | -0.499
CCCCCCc1nc(CCCc2cc3c(c(CCCCCC)n2)[Si](C(C)C)(C(C)C)OC3)cc2c1[Si](C(C)C)(C(C)C)OC2 | -0.613 (inactive) | 0.13 | 0.611 (inactive) | -1.07 (inactive) | 0.695 (inactive) | -1.72 (inactive) | 0.62 | -3.69 (inactive) | -1.13 (inactive) | -3.41
C=CCN1C(=O)[C@]2(O[C@H](CCO)[C@@H]([Si](C)(C)c3ccc(OC)cc3)[C@@H]2C)c2cc(NC(=O)[C@H](C)O)ccc21 | -0.589 (inactive) | 0.174 | 9.01 (active) | 2.65 (inactive) | -0.212 (inactive) | 1.43 (inactive) | 1.23 | 0.911 (inactive) | 1.26 (inactive) | 0.375
C[N+](C)(C)CCCCCCNC(=O)[C@H]1C[C@H]2C(=O)N3CCC[C@H]3C(=O)N2[C@H]1c1ccc(O)cc1 | 0.864 (inactive) | -0.0489 | 1.37 (inactive) | -0.948 (inactive) | -0.937 (inactive) | -1.44 (inactive) | 0.707 | -0.87 (inactive) | -1 (inactive) | -2.81
[N-]=[N+]=NCc1ccccc1C[C@@]1(C(=O)NCC(O)CO)N=C(c2ccc(OCCCO)cc2)O[C@@H]1c1ccccc1CN=[N+]=[N-] (stereo not given in full) | 0.19 (inactive) | 0.455 | 27.4 (active) | 14.6 (active) | 0.029 (inactive) | 2.24 (inactive) | -0.324 | 0.266 (inactive) | 1.54 (inactive) | 2.31
COc1ccc(CCNC(=O)[C@@]2(c3ccc([N+](=O)[O-])cc3)CC(=O)N(CC34CC5CC(CC(C5)C3)C4)[C@@H]2c2ccc(CO)cc2)cc1 | 0.0305 (inactive) | 0.155 | 4.6 (inactive) | 0.522 (inactive) | 3.14 (inactive) | -0.24 (inactive) | 2 | -0.956 (inactive) | -4.54 (inactive) | -3.97
C#CCN(C(/C=C/c1ccccc1)CO)C(C(=O)O)c1ccccc1 (stereo not given) | 1.86 (inactive) | -0.319 | 0.175 (inactive) | -1.57 (inactive) | -0.168 (inactive) | -2.09 (inactive) | 1.81 | -0.269 (inactive) | -0.46 (inactive) | -0.191
O=C(CCN1CCOCC1)c1cccc(O)c1 | -0.202 (inactive) | 0.154 | 0.205 (inactive) | -1.48 (inactive) | -0.582 (inactive) | -1.68 (inactive) | 0.4 | -2.74 (inactive) | -0.206 (inactive) | 1.72
